PubChem BioAssay AID485364 (National Center for Advancing Translational Sciences (NCATS), 2010)
The campaign covered roughly 360,000 compounds. About 11,000 (3.1%) were called active. A call without a number means that no potency is given here. Roughly 4% stayed inconclusive and do not appear here. Calls follow the shape of the dose curve; as a rule, active = well fitted inhibition curve with a large enough effect; inconclusive = small, poorly fitted or top-dose-only effect; inactive = no such curve, though single readings can be large or run the other way. Many of the other results were omitted from the sample, so actives are more common in it than they were.

Target: Schistosoma mansoni thioredoxin glutathione reductase (TGR) (UniProt Q962Y6)
Experiment: qHTS Assay for the Inhibitors of Schistosoma Mansoni Peroxiredoxins; also: nearly all actives have a fitted effect of over 60% in size
Details: purified TGR, DTNB reduction, TNB absorbance 405 nm; series mostly up to 114 µM
Summary of the method: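 TGR 20 nM + NADPH 100 uM (dispensed conc.), cpd preinc 15 min RT; start with NADPH (500 uM addition) then DTNB (15 mM addition). Kinetic TNB absorbance, 405 nm filter. Four-parameter Hill fit across titration.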
Potency is read from the fitted curve at half-maximal effect.

SMILES	Potency
Oc1ccc2ccccc2c1N=Nc1nccs1	17.8 µM (active)
CC(=O)c1ccc(NC(=O)c2nc3nc(C)cc(C(F)F)n3n2)cc1	inactive
Cn1c(C(=O)Nc2cccc(C(F)(F)F)c2)cc2c(=O)n3ccccc3nc21	inactive
CCN(CC)CCNC(=O)c1cc2c(=O)oc3ccc(C)cc3c2s1	inactive
Cc1cccn2c(=O)c3cc(C#N)c(=O)n(CCCN4CCOCC4)c3nc12	25.1 µM (active)
CCCCCn1c(=O)[nH]c2cc(C(=O)Nc3cc(C)cc(C)c3)ccc2c1=O	inactive
O=C(NC1CCN(Cc2ccccc2)CC1)c1ccc(Cn2c(=O)c3ccccc3n(Cc3cccc(F)c3)c2=O)cc1	inactive
Cc1cc(C)cc(NC(=O)CSc2oc(-c3ccccc3)nc2S(=O)(=O)c2ccc(Cl)cc2)c1	inactive
COc1ccccc1-c1noc(CSc2nnc(-c3ccccc3)n2-c2ccc(C)c(C)c2)n1	inactive
COc1ccc(OC)c(NC(=O)CN2CCCN(Cc3cc(C)ccc3C)S2(=O)=O)c1	inactive
CCCS(=O)(=O)N1CCC(n2c(C(F)(F)F)nc3cccnc32)CC1	inactive
CN(C)c1cccc(C(=O)Nc2nc3ccc(S(=O)(=O)NC(C)(C)C)cc3s2)c1	inactive
CCc1ccc2ncc3c(-c4ccc(C)cc4)nn(CC(=O)NCc4ccccc4)c3c2c1	inactive
Cc1ccc(NC(=O)CCCNC(=O)c2ccc(Cl)cc2)cc1S(=O)(=O)N1CCCCC1	inactive
Cc1nn(C)c2c1c(C(F)(F)F)cc(=O)n2C(C)C(=O)NCc1ccc(Cl)cc1 (stereo not drawn)	inactive
COc1ccc(CN2CCC(n3nccc3NC(=O)CCCc3ccccc3)CC2)cc1C	inactive
O=C(CSc1nccn1Cc1ccc(F)cc1)NCc1ccccc1	inactive
CCc1cc(=O)oc2c(C)c(OCC(=O)NCCN3CCOCC3)ccc12	inactive
COc1ccc(OCC(=O)OCCN(C)C)cc1	inactive
Cc1cc(NS(=O)(=O)c2ccc(NC(=O)c3ccccc3C)cc2)nc(C)n1	inactive
Cc1ccccc1CSc1nc2c([nH]c3ccccc32)c(=O)n1C	inactive
Cc1cc([N+](=O)[O-])ccc1NCc1cccc([N+](=O)[O-])c1	inactive
Cc1ccc(Cl)cc1N1CCN(C(=O)c2cnc3c(-c4ccc(F)cc4)c(C)nn3c2C)CC1	inactive

SMILES	Potency
COc1ccc(C(=O)Nc2cccc(C(=O)OCc3cc(=O)n4c5c(sc4n3)CCCC5)c2)cc1	inactive
COc1ccc(-c2onc(C)c2C)cc1S(=O)(=O)NCC1CCN(Cc2cccc(F)c2)CC1	inactive
COc1ccc(-c2csc(NC3OC(=O)c4ccccc43)n2)cc1 (stereo not drawn)	5.62 µM (active)
Cn1sc(=O)c2cc(S(=O)(=O)NC3CC3)ccc21	1.58 µM (active)
COC(=O)N(NC(=O)C(O)(C(C)C)C(C)C)c1ccccc1	inactive
CC(=O)Nc1ccc(NC(=O)CCCNC(=O)c2ccc(Cl)cc2)cc1	inactive
Cc1ccc(-n2nc(C)c(/C=N/NC(=O)c3cccs3)c2Cl)cc1	inactive
CS(=O)(=O)Nc1cccc(C2=NN(S(=O)(=O)c3ccccc3)C(c3cccs3)C2)c1 (stereo not drawn)	inactive
COC1=C(N2CCOCC2)C(=O)c2ccccc2C1=O	17.8 µM (active)
CCn1cc(C(=O)NCc2ccc(C)cc2)c(=O)c2cc(S(=O)(=O)N3CCc4ccccc4C3)ccc21	inactive
Cc1cccc(NC(=O)Cn2cc(S(=O)(=O)Cc3ccccc3Cl)c3ccccc32)c1	inactive
C/C(=N\NC(=O)c1cc(-c2ccc(O)cc2)nc2ccccc12)c1cccnc1	inactive
CC1CCN(C(=O)Cn2c(=O)n(-c3ccc(Cl)cc3)c(=O)c3c4c(sc32)CCC4)CC1	inactive
Cc1cc(C)cc(C(=O)NCCN2CCOCC2)c1	inactive
Cc1ccc(-c2csc(N(Cc3ccco3)C(=O)c3cccs3)n2)cc1	inactive
CCc1cccc(NC(=O)c2cnc(N3CCOCC3)c3ccccc23)c1	inactive
CCCNc1ncnc2c1c(-c1ccccc1)cn2-c1ccc(OCC)cc1	inactive
O=C(COc1ccc(Cl)cc1)N(Cc1ccco1)Cc1ccco1	inactive
Cc1ccc(N(CC(=O)NCc2ccc(Cl)cc2)S(=O)(=O)N(C)C)cc1	inactive
CCOC(=O)C(=Cc1ccccc1OC)C(=O)OCC	28.2 µM (active)
CN(C)Cc1c(C#N)c2ccccc2n1C	inactive
O=C(NC(=S)Nc1cccc(-c2ccc(CO)o2)c1)c1cccs1	20 µM (active)
COc1cccc(N2C(=O)CC(N3CCc4ccccc4C3)C2=O)c1 (stereo not drawn)	39.8 µM (active)

SMILES	Potency
COC(=O)c1cc(NC(=O)CCc2c(C)nc3c4c(C)cc(C)nc4nn3c2C)cc(C(=O)OC)c1	inactive
O=C(NC1CCCC1)c1cc(-c2ccccc2)on1	inactive
O=C(CSc1ccc(-c2ccco2)nn1)NCc1ccc2c(c1)OCO2	12.6 µM (active)
Cc1ccc(C)c(N2CCN(c3ccc4cc(S(=O)(=O)N5CCC(C)CC5)ccc4n3)CC2)c1	inactive
O=C(CCS(=O)(=O)c1ccc2c(c1)NC(=O)CO2)Nc1cccc(C(F)(F)F)c1	inactive
COc1ccccc1/C=C/C(=O)NC(=S)N1CCOCC1	inactive
O=C1C(=O)N(CC2COc3ccccc3O2)c2ccccc21 (stereo not drawn)	inactive
Cn1c2ccc(F)cc2c2nnc(NN)nc21	50.1 µM (active)
CC(=O)c1cccc(NC(=O)c2nc(-c3ccccc3)n(-c3cccc(C)c3)n2)c1	inactive
COc1ccccc1CNC(=O)C(Cc1ccccc1)NS(=O)(=O)c1ccc2c(c1)oc(=O)n2C (stereo not drawn)	inactive
O=C1NC(=O)N(Cc2ccco2)C(=O)/C1=C\c1ccc(-c2ccc(F)cc2)o1	11.2 µM (active)
COC(=O)NNC1=CC(=O)CC(C)(C)C1	inactive
CN1C(=O)/C(=C\c2cc(Br)cs2)c2ccccc21	inactive
O=C(CCS(=O)(=O)c1cc(Br)cc2c1N(C(=O)C1CC1)CC2)Nc1ccc(C(F)(F)F)cc1	inactive
O=c1[nH]c2ccccc2n2c(-c3ccccc3)nnc12	0.1 µM (active)
COc1ccc(Cn2c(=O)n(-c3ccccc3C)c(=O)c3c4c(sc32)CN(C(C)=O)CC4)cc1	inactive
Cc1ccc(-c2nn3c(=O)cc(CN4CCN(C(=O)Nc5cccc(C(F)(F)F)c5)CC4)nc3s2)cc1	inactive
CCOC(=O)c1cccc(NS(=O)(=O)c2cn(C)c(C)n2)c1	inactive
N=C1C(c2nc3ccccc3s2)=C(O)CN1NC(=O)c1ccc([N+](=O)[O-])cc1	12.6 µM (active)
COc1cc(C(=O)Nc2ccc(-n3c(C)nc4ccccc4c3=O)cc2)cc(OC)c1OC	inactive
CCN(CC)c1ccc(NC(=O)CN2C(=O)c3cccnc3Oc3ccc(Cl)cc32)c(C)c1	inactive
C=CCn1c(SCc2c(C)noc2C)nc2sc3c(c2c1=O)CCC(C)C3 (stereo not drawn)	inactive
